Source: PubChem BioAssay AID488837 (National Center for Advancing Translational Sciences (NCATS), 2010)
The whole screen tested about 330,000 compounds, of which about 20 (0.006%) were called active. Not shown: some 1% with an inconclusive outcome. The sample holds actives, similar compounds and a random draw of the others, so the mix is not that of the screen. Unmarked numbers belong to inactive results. Calls follow the shape of the dose curve; as a rule, active = well fitted inhibition curve with a large enough effect; inconclusive = small, poorly fitted or top-dose-only effect, or effect the other way; inactive = flat fitted curve, though single readings scatter.

target: Protein phosphatase EYA2 (Homo sapiens) (UniProt O00167); assay: qHTS Assay for Inhibitors of the Phosphatase Activity of Eya2; settings: recombinant Eya2, OMFP fluorescence dephosphorylation (OMFP is methylfluorescein phosphate); series mostly up to 76.9 µM; activity, negative = inhibition: at the top concentration
Description: The Eya family of proteins are essential co-activators of the Six1 transcription factor. Six1 is a developmental gene that is abnormally re-expressed in a large percentage of breast cancers. This over-expression plays a causal role in the initiation and metastatic development of breast cancers. The Eya family of proteins was also found to contain a unique HAD phosphatase domain with protein tyrosine phosphatase activity which can potentially play a role in Six1-mediated breast tumorigenesis. […] We have developed and optimized a 1536 well fluorescence-based HTS assay targeting the phosphatase activity of Eya2. Inhibitors found against Eya2 could serve as potential therapeutic tools to inhibit Six1-mediated breast tumorigenesis and to increase the efficiency of radiation and certain chemo therapy. These inhibitors could also be used as chemical probes to study the function of Eya2's phosphatase activity and its role in Six1-mediated breast tumorigenesis.
The Eya2 enzyme was kindly provided by the laboratory of Dr. Rui Zhao. The 3-O-methyl-fluorescein phosphate (OMFP) substrate and all buffer reagents were purchased from Sigma Aldrich. qHTS Assay Setup: 1. Buffer- 50 mM HEPES pH 7.5, 50 mM NaCl, 5 uM MgCl2, 0.05% BSA, 1 mM DTT. 2. OMFP Stock- 10 mM solution prepared in 100% DMSO and stored in single use aliquots at -20C. Assay Procedure- 1. Dispense 1.5 ul per well of Eya2 at 0.2 uM in black medium binding 1536 well Greiner plate 2. Transfer 23 nl of compound and control compound (EGTA) to plate 3. Incubate at ambient for 10 minutes 4. Dispense 1.5 ul per well of OMFP at 50 uM 5. Incubate at ambient for 10 minutes 6. Read on ViewLux using Excitation = 485 nm, Emission = 525 nm
% is scaled to controls: 0 for no effect and ±100 for the full control effect; potency is read from the fitted curve at half-maximal effect.

Protein phosphatase EYA2 (Homo sapiens), sequence (O00167 whole entry, looked up, the tested form may be a part): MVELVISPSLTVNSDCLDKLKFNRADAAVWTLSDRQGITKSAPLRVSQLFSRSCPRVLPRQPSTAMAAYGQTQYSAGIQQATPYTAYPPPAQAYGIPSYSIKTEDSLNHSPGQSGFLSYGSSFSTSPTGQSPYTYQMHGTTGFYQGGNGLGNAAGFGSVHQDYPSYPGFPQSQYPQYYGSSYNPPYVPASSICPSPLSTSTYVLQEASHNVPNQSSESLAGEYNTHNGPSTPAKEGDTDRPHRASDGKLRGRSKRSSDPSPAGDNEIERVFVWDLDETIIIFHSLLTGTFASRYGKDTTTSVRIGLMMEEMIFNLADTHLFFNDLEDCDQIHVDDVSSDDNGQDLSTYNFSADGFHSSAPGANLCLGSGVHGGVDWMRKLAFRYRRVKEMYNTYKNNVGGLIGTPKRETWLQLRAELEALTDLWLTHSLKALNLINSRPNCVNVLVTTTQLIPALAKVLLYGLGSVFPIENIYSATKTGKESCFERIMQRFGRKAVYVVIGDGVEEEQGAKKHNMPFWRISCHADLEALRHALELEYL

In order of rising “activity, negative = inhibition” value:
1. O=C(OC1CCOC1=O)c1ccc(-c2nc3ccccc3s2)s1 (stereo not given)  -34.3%
2. C#CCOCCOCCOCCNc1nc(N2CCN(C(=O)CCCCCCCCCCNC(=O)[C@H](CCCCN)n3cc(C)nn3)CC2)nc(N2CCN(C(=O)CCCCCCCCCCNC(=O)[C@H](CO)n3cc(CCCSC)nn3)CC2)n1  -28%
3. Cc1cc(=O)[nH]c(N/N=C/c2c(C)nn(-c3ccccc3Cl)c2Cl)n1  -26.3%
4. O=S(=O)(/C=C/c1ccccc1)NCCc1ccccn1  -14.7%
5. CC(C)(C)c1cc2cccnc2n1Cc1ccccc1  -13.3%
6. O=S(=O)(c1ccc(Cl)cc1)c1nc(-c2ccccc2F)oc1NCCN1CCOCC1  -12.3%
7. CN(C)C(=O)CCc1ccc2c3c([nH]c2c1)[C@]1(C)[C@@H](C(=O)N2CCOCC2)C[C@H](CC(=O)NCCc2ccccn2)C(=O)N1CC3  -11.1%
8. COc1ccc(C(C#N)Nc2ccc(C)cc2)cc1 (stereo not given)  -10.6%
9. COc1ccc(CCc2nnc(CCC(=O)NCc3cnn(-c4ccccc4C)c3)o2)cc1  -10.2%
10. Cc1nnnn1/C(=C\c1ccccc1)C(=O)OCC(=O)N1CC2(C)CC1CC(C)(C)C2 (stereo not given)  -9.54%
11. C=CCOc1ccc(C(=O)Nc2ccccc2C(=O)N2CCCC2)cc1  -9.4%
12. CN1CCN(C(=O)c2ccccc2NC(=O)COc2ccccc2Cl)CC1  -9%
13. O=C(NCc1cc(C(F)(F)F)cc(C(F)(F)F)c1)C1CC(c2cccc(F)c2)=NO1 (stereo not given)  -8.95%
14. Cc1c(C#N)c2ncn(CC#N)c(=O)c2n1-c1ccccc1  -8.63%
15. COc1ccc(-c2cc(C(F)(F)F)nc(S(C)(=O)=O)n2)cc1OC  -7.48%
16. CC(CC(=O)Nc1ccc(F)cc1F)S(=O)(=O)c1ccc2c(c1)NC(=O)CO2 (stereo not given)  -7.4%
17. COc1cc(C)c(S(=O)(=O)N2CCOCC2)c(C)c1C  -7.22%
18. Cc1ccc(-n2cc(CN(C)Cc3nccn3C)c(-c3cccc(C)c3)n2)cc1  -7.18%
19. CCc1cccc(C)c1N1C(=O)CN(Cc2ccccc2)C1=S  -6.41%
20. CCN1CCN(c2nc(Nc3cc(OC)ccc3OC)nc(Nc3cc(OC)ccc3OC)n2)CC1  -6.37%
21. O=C(NCCCCO)C(F)(F)C(F)(F)C(F)(F)C(=O)NCCCCO  -6.32%
22. CSc1ccccc1N1CCN(CCCCCC(=O)NC2CCCc3ccccc32)CC1 (stereo not given)  -6.18%
23. COc1ccc(-c2nc3ccccc3n2CCC(C)C)cc1OC  -6.08%
24. O=C(CSc1ccccc1F)NC1CCS(=O)(=O)C1 (stereo not given)  -4.96%
25. Cn1c(-c2ccc(F)cc2)cc2onc(-c3ccccc3Cl)c2c1=O  -4.03%
26. C#CCOCCOCCOCCNc1nc(N2CCN(C(=O)CCCCCCCCCCNC(=O)Cn3cc(CCCCCN)nn3)CC2)nc(N2CCN(C(=O)CCCCCCCCCCNC(=O)[C@H](CO)n3cc(CCCSC)nn3)CC2)n1  -3.97%
27. CCOc1ccc(NC(=O)C(C)N2C(=O)c3ccccc3C2=O)cc1 (stereo not given)  -3.16%
28. N#CCSc1nc(-c2ccccc2)nc2ccc(F)cc12  -3.1%
29. Cc1cc(C(F)F)nn1CC(=O)NC1CCCCCC1  -2.98%
30. CC(O)c1cccc(NC(=O)Cc2cccc3ccccc23)c1 (stereo not given)  -2.93%
31. CC(C)(O)C#Cc1ncc(C(F)(F)F)cc1Cl  -2.8%
32. CCC(=O)Nc1cc(C(F)(F)F)ccc1N1CCCC1  -2.4%
33. CCn1ccnc1CN(C)C(=O)c1ccc2nc(Cc3ccc(OC)cc3)oc2c1  -2.13%
34. COCc1cc(=O)[nH]c(SC)n1  -1.78%
35. COn1c(=O)c(=O)n(OC)c2ccccc21  -1.64%
36. Cc1ccc(C2(C(F)(F)F)N=C3Sc4cc(C)cc(C)c4N3C(=O)N2)cc1 (stereo not given)  -0.482%
37. CC1CC2C3CCC4=CC(=O)C=C[C@]4(C)[C@@]3(F)[C@@H](O)C[C@]2(C)[C@@]1(O)C(=O)CO (stereo not given in full)  -0.431%
38. CCOc1ccc(CCNC(=O)COC(=O)c2ccc(F)c(S(=O)(=O)N3CCOCC3)c2)cc1OCC  1.23%
39. O=S(=O)(Nc1ccc2nc(-c3ccco3)[nH]c2c1)c1ccccc1  1.38%
40. O=S(=O)(Nc1ccccc1Cl)c1cccc2nsnc12  2.19%
41. CCOC(=O)C1CN(S(=O)(=O)c2ccc(F)cc2)C1  2.46%
42. CC(C)NC(=O)NCCCCCCS(C)=O (stereo not given)  3.21%
43. Cc1snc(SCc2c(F)cccc2Cl)c1C#N  3.84%
44. COc1ccc(-n2nc3c(c2NC(=O)c2ccc(N4C(=O)CCC4=O)cc2)CSC3)cc1  4.7%
45. Clc1cccc(Cl)c1Cn1nnc(-c2cccs2)n1  6.83%
46. N#Cc1cccc(OC(=O)c2ccc3c(=O)n4c(nc3c2)CCC4)c1  9.42%
47. O=C(NC1CCCC1)C(c1ccco1)N(C(=O)c1ccco1)c1ccc(F)cc1 (stereo not given)  11.4%
48. Cc1ccc(NC(=O)CCNC(=O)c2ccc([N+](=O)[O-])cc2)cc1S(=O)(=O)N1CCOCC1  12.8%
49. CCOc1cc(-c2noc(CCCC(=O)NC3CCCCC3)n2)ccc1OC  13.3%

`C#CCOCCOCCOCCNc1nc(N2CCN(C(=O)CCCCCCCCCCNC(=O)[C@H]([C@@H](C)CC)n3cc(CCCCN=C(N)N)nn3)CC2)nc(N2CCN(C(=O)CCCCCCCCCCNC(=O)[C@H](CO)n3cc(CCCSC)nn3)CC2)n1` was tested, and the Potency was 31.6 µM (active).
